From ChEMBL document CHEMBL1961873, “Compounds: GSK PKIS; Assays: Nanosyn kinase panel” (2012)

Legend:
[1] = test system: Epidermal growth factor receptor (Homo sapiens), P00533 [T790M]; conditions: at 1 µM
[2] = test system: Epidermal growth factor receptor (Homo sapiens), P00533 [L858R,T790M]; conditions: at 0.1 µM
[3] = test system: Epidermal growth factor receptor (Homo sapiens), P00533 [L858R,T790M]; conditions: at 1 µM
[4] = molecular target: Ephrin type-A receptor 2 (Homo sapiens) (UniProt P29317); conditions: at 0.1 µM
Chain of Ephrin type-A receptor 2 (Homo sapiens) (P29317 whole entry): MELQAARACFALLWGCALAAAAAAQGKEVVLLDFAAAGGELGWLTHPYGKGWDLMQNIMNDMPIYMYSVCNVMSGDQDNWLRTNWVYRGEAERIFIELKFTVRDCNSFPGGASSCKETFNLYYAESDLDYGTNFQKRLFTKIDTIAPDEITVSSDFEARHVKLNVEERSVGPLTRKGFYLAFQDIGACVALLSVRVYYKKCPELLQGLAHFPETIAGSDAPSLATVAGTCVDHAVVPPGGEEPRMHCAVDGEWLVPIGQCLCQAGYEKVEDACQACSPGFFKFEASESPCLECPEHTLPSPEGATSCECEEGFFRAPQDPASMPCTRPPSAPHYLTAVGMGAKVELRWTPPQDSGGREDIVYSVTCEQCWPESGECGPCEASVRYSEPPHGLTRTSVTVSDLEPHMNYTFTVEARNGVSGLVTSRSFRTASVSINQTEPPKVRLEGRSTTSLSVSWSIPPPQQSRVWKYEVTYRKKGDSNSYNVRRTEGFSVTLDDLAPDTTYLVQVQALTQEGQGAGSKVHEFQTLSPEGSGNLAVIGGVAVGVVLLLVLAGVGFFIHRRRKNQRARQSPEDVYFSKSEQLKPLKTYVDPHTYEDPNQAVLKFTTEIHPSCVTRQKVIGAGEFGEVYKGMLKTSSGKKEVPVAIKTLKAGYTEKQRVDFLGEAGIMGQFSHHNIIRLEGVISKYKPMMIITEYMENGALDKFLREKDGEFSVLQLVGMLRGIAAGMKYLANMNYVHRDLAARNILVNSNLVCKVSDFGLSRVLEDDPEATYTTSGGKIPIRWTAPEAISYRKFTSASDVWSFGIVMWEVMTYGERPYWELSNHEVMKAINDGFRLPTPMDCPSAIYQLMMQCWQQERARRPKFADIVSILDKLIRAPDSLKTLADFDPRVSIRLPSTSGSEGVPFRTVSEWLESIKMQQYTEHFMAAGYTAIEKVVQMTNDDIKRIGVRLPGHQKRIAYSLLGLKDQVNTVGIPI

[5] = molecular target: Ephrin type-A receptor 2 (Homo sapiens) (UniProt P29317); conditions: at 1 µM
[6] = molecular target: T1, Ephrin type-A receptor 3 (Homo sapiens) (UniProt P29320); conditions: at 0.1 µM
T1 sequence (whole entry): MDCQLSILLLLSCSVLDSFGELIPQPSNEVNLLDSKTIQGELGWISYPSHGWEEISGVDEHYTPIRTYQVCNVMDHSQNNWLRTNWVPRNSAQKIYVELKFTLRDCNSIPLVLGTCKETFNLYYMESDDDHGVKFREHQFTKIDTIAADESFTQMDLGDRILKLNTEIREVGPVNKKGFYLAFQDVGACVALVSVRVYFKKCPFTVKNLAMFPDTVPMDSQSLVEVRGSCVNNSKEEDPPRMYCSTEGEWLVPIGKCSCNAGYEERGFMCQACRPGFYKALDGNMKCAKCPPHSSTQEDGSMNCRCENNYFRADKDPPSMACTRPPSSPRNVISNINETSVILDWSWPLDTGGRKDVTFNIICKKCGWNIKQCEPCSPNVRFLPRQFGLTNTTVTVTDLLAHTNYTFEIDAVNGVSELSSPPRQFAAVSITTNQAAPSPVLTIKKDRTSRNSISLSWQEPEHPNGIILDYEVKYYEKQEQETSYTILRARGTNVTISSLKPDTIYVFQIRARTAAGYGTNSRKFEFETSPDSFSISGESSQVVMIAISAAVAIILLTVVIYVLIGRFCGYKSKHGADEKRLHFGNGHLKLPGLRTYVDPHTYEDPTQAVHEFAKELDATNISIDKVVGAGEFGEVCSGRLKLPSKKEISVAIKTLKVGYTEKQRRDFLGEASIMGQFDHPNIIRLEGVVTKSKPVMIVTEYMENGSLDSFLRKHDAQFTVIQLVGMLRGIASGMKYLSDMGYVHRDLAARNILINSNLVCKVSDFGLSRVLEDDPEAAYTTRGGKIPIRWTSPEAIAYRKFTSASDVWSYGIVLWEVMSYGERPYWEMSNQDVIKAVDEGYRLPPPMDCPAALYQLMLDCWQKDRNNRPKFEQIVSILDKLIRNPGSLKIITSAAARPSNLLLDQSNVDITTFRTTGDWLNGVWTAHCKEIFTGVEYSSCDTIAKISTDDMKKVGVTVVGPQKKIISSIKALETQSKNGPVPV

[7] = molecular target: T1, Ephrin type-A receptor 3 (Homo sapiens); conditions: at 1 µM
[8] = molecular target: Ephrin type-A receptor 4 (Homo sapiens) (UniProt P54764); conditions: at 0.1 µM
Chain of Ephrin type-A receptor 4 (Homo sapiens) (P54764 whole entry): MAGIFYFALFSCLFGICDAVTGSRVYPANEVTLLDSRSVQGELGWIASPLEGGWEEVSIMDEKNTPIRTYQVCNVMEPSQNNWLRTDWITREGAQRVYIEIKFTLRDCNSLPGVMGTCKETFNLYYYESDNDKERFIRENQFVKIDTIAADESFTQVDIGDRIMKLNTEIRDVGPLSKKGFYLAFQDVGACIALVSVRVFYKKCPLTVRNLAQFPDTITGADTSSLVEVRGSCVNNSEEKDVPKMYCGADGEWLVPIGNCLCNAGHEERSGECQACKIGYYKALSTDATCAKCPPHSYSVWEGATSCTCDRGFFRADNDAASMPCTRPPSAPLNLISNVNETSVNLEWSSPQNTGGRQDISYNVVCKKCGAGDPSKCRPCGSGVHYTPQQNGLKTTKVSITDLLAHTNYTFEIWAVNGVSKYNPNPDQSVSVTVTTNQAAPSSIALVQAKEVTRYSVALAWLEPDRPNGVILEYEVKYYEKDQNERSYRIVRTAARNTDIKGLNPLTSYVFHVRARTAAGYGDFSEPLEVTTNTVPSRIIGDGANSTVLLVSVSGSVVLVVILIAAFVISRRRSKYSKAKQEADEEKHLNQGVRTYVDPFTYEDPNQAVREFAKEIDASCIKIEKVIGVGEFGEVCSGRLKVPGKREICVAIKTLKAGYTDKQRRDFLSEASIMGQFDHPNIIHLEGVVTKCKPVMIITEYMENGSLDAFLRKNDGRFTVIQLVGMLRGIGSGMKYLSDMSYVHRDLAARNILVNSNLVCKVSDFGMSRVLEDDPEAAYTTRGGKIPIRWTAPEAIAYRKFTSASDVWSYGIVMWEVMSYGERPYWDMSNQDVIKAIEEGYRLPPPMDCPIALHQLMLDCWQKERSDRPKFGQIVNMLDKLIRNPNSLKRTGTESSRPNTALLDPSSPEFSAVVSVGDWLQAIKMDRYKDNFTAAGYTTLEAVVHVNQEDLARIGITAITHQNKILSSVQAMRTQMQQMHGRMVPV

[9] = molecular target: Ephrin type-A receptor 4 (Homo sapiens) (UniProt P54764); conditions: at 1 µM
[10] = molecular target: T2, Ephrin type-B receptor 2 (Homo sapiens) (UniProt P29323); conditions: at 0.1 µM;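 also: reported as mean inhibition of EPHB2, from the GSK PKIS dataset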
T2 sequence (whole entry): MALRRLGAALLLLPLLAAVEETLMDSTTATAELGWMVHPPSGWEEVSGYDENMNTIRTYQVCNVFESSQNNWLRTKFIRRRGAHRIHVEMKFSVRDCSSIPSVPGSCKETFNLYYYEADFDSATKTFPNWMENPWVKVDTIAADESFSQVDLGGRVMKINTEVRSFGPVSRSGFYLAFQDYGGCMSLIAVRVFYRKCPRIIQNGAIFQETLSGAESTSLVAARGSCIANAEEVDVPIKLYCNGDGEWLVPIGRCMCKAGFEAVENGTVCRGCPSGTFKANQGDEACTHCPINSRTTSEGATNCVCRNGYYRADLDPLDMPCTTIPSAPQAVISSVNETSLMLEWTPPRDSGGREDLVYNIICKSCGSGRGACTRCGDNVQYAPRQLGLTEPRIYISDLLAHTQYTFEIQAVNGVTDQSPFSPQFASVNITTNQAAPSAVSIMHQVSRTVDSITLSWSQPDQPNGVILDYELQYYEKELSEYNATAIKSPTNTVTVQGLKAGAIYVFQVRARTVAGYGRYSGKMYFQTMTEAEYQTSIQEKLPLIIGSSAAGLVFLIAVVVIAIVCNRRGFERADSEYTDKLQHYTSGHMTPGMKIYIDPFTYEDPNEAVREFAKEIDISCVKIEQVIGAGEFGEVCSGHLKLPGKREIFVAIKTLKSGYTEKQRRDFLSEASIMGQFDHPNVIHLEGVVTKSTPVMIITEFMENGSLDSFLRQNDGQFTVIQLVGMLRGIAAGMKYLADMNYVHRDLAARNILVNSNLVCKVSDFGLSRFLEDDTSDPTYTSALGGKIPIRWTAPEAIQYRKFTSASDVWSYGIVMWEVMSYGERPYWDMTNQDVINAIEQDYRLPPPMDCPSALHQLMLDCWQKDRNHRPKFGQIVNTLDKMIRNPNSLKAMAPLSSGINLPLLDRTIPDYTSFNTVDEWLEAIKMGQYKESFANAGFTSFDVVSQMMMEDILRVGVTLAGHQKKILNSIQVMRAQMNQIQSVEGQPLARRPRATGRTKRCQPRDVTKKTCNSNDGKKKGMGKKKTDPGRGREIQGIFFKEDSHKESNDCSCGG

Chain of Epidermal growth factor receptor (Homo sapiens), P00533 [T790M] (P00533 whole entry T790M): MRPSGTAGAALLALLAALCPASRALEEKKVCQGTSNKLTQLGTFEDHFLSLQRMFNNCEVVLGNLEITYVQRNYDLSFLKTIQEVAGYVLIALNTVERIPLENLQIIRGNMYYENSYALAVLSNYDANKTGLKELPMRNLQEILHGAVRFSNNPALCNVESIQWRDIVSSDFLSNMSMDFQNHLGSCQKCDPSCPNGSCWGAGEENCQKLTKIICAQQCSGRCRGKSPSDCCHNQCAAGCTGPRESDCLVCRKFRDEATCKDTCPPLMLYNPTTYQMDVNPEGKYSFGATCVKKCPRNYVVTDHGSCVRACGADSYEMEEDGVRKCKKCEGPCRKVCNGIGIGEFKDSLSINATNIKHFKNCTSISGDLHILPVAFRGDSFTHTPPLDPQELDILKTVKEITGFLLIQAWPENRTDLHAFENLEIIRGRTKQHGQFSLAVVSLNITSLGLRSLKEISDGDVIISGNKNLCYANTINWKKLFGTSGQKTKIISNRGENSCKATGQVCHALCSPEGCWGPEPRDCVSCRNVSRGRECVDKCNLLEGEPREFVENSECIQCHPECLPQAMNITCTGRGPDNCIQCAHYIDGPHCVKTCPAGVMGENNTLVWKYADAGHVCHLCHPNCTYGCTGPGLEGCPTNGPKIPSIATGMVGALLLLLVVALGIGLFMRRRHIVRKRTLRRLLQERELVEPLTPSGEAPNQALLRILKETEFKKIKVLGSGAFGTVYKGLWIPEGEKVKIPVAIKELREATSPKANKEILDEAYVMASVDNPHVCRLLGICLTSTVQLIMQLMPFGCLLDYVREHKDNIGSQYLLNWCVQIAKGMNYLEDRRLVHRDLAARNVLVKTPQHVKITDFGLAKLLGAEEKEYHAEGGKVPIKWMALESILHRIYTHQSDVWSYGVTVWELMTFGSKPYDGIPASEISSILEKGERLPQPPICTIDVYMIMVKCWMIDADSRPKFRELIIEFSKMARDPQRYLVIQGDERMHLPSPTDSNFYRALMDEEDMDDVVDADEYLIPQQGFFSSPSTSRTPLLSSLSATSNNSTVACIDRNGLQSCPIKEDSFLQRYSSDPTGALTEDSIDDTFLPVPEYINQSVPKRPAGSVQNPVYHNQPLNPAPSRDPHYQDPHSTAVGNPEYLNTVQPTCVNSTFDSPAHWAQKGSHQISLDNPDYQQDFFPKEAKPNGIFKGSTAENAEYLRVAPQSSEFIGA
Chain of Epidermal growth factor receptor (Homo sapiens), P00533 [L858R,T790M] (P00533 whole entry T790M/L858R, looked up): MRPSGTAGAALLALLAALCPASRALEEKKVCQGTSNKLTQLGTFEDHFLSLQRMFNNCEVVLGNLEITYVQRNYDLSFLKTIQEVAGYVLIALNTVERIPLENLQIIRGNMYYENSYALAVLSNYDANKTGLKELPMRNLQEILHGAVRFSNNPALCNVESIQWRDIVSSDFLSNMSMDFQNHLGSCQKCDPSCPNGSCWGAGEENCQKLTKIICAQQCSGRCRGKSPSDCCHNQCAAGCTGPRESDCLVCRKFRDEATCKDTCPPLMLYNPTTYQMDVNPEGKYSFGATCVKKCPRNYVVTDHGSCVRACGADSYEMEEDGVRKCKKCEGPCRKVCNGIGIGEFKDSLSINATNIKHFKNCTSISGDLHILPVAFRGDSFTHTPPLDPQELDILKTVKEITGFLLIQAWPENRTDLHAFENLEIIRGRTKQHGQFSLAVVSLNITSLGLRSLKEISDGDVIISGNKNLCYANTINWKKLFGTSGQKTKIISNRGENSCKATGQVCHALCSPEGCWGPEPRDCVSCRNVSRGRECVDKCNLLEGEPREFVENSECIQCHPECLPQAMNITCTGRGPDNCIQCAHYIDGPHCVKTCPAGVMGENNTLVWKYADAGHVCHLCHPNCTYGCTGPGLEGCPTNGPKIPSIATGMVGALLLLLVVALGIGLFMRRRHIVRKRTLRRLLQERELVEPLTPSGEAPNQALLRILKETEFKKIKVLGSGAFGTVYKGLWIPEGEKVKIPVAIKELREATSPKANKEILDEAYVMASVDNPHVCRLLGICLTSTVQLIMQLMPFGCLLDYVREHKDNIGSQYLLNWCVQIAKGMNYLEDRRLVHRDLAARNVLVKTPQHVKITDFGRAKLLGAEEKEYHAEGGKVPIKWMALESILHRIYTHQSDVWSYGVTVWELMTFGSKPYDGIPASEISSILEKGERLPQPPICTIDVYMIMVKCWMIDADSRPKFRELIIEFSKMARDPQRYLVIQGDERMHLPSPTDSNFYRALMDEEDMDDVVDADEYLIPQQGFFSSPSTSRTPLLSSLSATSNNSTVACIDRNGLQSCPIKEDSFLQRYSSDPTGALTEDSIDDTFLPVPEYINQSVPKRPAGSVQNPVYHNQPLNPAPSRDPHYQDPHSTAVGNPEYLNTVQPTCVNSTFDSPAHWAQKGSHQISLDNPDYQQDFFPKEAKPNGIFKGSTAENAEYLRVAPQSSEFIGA

With `O=C(Nc1n[nH]c2cc(-c3ccc(F)cc3)ccc12)C1CC1` the inhibition [1] was 1.6%, the inhibition [2] was 1.46% and the inhibition [3] was 1.41%. It also gave an inhibition [4] of -2.34%, an inhibition [5] of -1.62% and an inhibition [6] of 2.89%. The inhibition [7] was 4.36%, the inhibition [8] was 7.63% and the inhibition [9] was 4.17%. The inhibition [10] was 6.99%.

For `Cc1ccc(O)cc1Nc1ccnc2cc(-c3ccccn3)ccc12`, the inhibition [1] was 15.3%, the inhibition [2] was 3.59% and the inhibition [3] was 30.4%. For the same compound, the inhibition [4] was 34.4%, the inhibition [5] was 80.2% and the inhibition [6] was 79.3%. For the same compound, the inhibition [7] was 87.5%, the inhibition [8] was 91.2% and the inhibition [9] was 90.9%. It also gave an inhibition [10] of 90.5%.

Compound `c1cc(-c2cnn3nc(N4CCOCC4)ccc23)nc(NC2CC2)n1` has an inhibition [1] of 0.49%, an inhibition [2] of 1.11% and an inhibition [3] of 1.53%. It also gave an inhibition [4] of 2.12%, an inhibition [5] of 0.18% and an inhibition [6] of 5.23%. The inhibition [7] was 5.8%, the inhibition [8] was 10.2% and the inhibition [9] was 10.9%. The inhibition [10] was 10.2%.

`COc1cc(/C=N/Nc2ncnc3[nH]ncc23)ccc1O` showed an inhibition [1] of 4.2%, an inhibition [2] of -0.56% and an inhibition [3] of 5.5%. The inhibition [4] was 6.02%, the inhibition [5] was 21% and the inhibition [6] was 5.55%. It also gave an inhibition [7] of 16.5%, an inhibition [8] of 14.9% and an inhibition [9] of 55.3%. The inhibition [10] was 11.7%.

For `COc1ccc(-c2cc(-c3c[nH]nc3-c3ccccn3)ccn2)cc1`, the inhibition [1] was 4.53%, the inhibition [2] was 2.1% and the inhibition [3] was 4.71%. It also gave an inhibition [4] of 2.38%, an inhibition [5] of 1.07% and an inhibition [6] of 4.5%. For the same compound, the inhibition [7] was 7.51%, the inhibition [8] was 8.66% and the inhibition [9] was 14.1%. The inhibition [10] was 7.99%.

`CCn1cc(-c2ccnc3[nH]ccc23)c(-c2cccc(NC(=O)Nc3ccc(OCc4ccccc4)cc3)c2)n1` showed an inhibition [1] of -1.25%, an inhibition [2] of 0.93% and an inhibition [3] of -1.31%. For the same compound, the inhibition [4] was 1.83%, the inhibition [5] was 0.05% and the inhibition [6] was 0.1%. For the same compound, the inhibition [7] was 1.02%, the inhibition [8] was 0.23% and the inhibition [9] was 3.4%. It also gave an inhibition [10] of -2.33%.

Work on `CNC(=O)c1cc(-c2ccc(F)cc2)cc(-c2ccc(S(=O)(=O)N3CCCC3)cc2)c1N` yielded an inhibition [1] of 0.62%, an inhibition [2] of -0.37% and an inhibition [3] of 2.95%. It also gave an inhibition [4] of -2.99%, an inhibition [5] of -1.92% and an inhibition [6] of 2.55%. For the same compound, the inhibition [7] was 2.23%, the inhibition [8] was 5.15% and the inhibition [9] was 6.55%. The inhibition [10] was 2.73%.

`CCn1c(-c2nonc2N)nc2c(C#CC(C)(C)O)nc(OC[C@H](N)c3ccccc3)cc21` showed an inhibition [1] of 4.71%, an inhibition [2] of 0.92% and an inhibition [3] of 2.55%. The inhibition [4] was 0.4%, the inhibition [5] was -0.31% and the inhibition [6] was 2.11%. For the same compound, the inhibition [7] was 1.87%, the inhibition [8] was 5.06% and the inhibition [9] was 4.87%. For the same compound, the inhibition [10] was 0.04%.

`O=S(=O)(CCNCc1ccc(-c2ccc3ncnc(Nc4ccc(OCc5cccc(F)c5)c(Cl)c4)c3c2)o1)c1ccccc1` showed an inhibition [1] of 6.26%, an inhibition [2] of 1.22% and an inhibition [3] of 1.97%. The inhibition [4] was 1.86%, the inhibition [5] was 1.73% and the inhibition [6] was 4.61%. The inhibition [7] was 6.18%, the inhibition [8] was 5.63% and the inhibition [9] was 13.3%. It also gave an inhibition [10] of 14.7%.

In the case of `COc1cc2ncn(-c3cc(OCc4ccccc4C(F)(F)F)c(C(=O)N(C)C)s3)c2cc1OC`, the inhibition [1] is reported as -1.36%, the inhibition [2] is reported as 0.72% and the inhibition [3] is reported as -1.46%. The inhibition [4] was -1.69%, the inhibition [5] was -2.94% and the inhibition [6] was 2.89%. The inhibition [7] was 1.92%, the inhibition [8] was 2.87% and the inhibition [9] was 4.19%. For the same compound, the inhibition [10] was 0.66%.

`CN1CCC(n2cnc(-c3ccc(F)cc3)c2-c2ccnc(Nc3ccccc3)n2)CC1` was tested, and the inhibition [1] was 15.5%, the inhibition [2] was 9.65% and the inhibition [3] was 49.1%. For the same compound, the inhibition [4] was 0.44%, the inhibition [5] was 0.04% and the inhibition [6] was 1.78%. The inhibition [7] was 4.18%, the inhibition [8] was 7.5% and the inhibition [9] was 13.3%. The inhibition [10] was 12.9%.

In the case of `COC(=O)c1sc(-n2cnc3cc(OC)c(OC)cc32)cc1OCc1ccccc1C(F)(F)F`, the inhibition [1] is reported as -0.3%, the inhibition [2] is reported as -1.64% and the inhibition [3] is reported as 1.53%. It also gave an inhibition [4] of 2.23%, an inhibition [5] of 3.86% and an inhibition [6] of 4.53%. For the same compound, the inhibition [7] was 3.54%, the inhibition [8] was 9.09% and the inhibition [9] was 4.17%. For the same compound, the inhibition [10] was 6.43%.

In the case of `CNC(=O)c1cccc(C#Cc2cncnc2Nc2ccc(OCc3cccc(F)c3)c(Cl)c2)c1`, the inhibition [1] is reported as 4.1%, the inhibition [2] is reported as -0.69% and the inhibition [3] is reported as 1.65%. It also gave an inhibition [4] of 2.11%, an inhibition [5] of -0.11% and an inhibition [6] of 1.08%. The inhibition [7] was 0.39%, the inhibition [8] was 5.81% and the inhibition [9] was 6.8%. The inhibition [10] was 3.54%.

Compound `c1ccc(COc2ccc(Nc3ncnc4ccc(-c5ccco5)cc34)cc2)cc1` has an inhibition [1] of 5%, an inhibition [2] of -0.19% and an inhibition [3] of -1.64%. The inhibition [4] was 0.9%, the inhibition [5] was -0.47% and the inhibition [6] was -0.08%. For the same compound, the inhibition [7] was 0.71%, the inhibition [8] was 0.05% and the inhibition [9] was 2.86%.

`NS(=O)(=O)c1ccc(Nc2ncc(-c3ccccc3)o2)cc1` was tested, and the inhibition [1] was 0.87%, the inhibition [2] was 2.14% and the inhibition [3] was 0.87%. The inhibition [4] was 2.66%, the inhibition [5] was 3.5% and the inhibition [6] was 2.94%. For the same compound, the inhibition [7] was 4.57%, the inhibition [8] was 7.23% and the inhibition [9] was 12%. For the same compound, the inhibition [10] was 5.54%.

With `Cc1cccc2c1NC(=O)/C2=N\Nc1ccc(S(N)(=O)=O)cc1` the inhibition [1] was 0.35%, the inhibition [2] was 3.72% and the inhibition [3] was 1.46%. It also gave an inhibition [4] of 2.85%, an inhibition [5] of 3.42% and an inhibition [6] of 4.1%. The inhibition [7] was 3.43%, the inhibition [8] was 6.06% and the inhibition [9] was 7.18%. The inhibition [10] was 7.03%.

`Nc1nc(-c2ccc(F)cc2)c(-c2ccc3ncccc3n2)s1` showed an inhibition [1] of 5.63%, an inhibition [2] of 4.54% and an inhibition [3] of 14.7%. It also gave an inhibition [4] of 0.69%, an inhibition [5] of 0.59% and an inhibition [6] of 5.86%. It also gave an inhibition [7] of 6.22%, an inhibition [8] of 9.7% and an inhibition [9] of 14.6%. For the same compound, the inhibition [10] was 9.15%.

Compound `N#Cc1c(NC(=O)c2ccc(F)cc2)sc2c1CCCC2` has an inhibition [1] of -0.08%, an inhibition [2] of -2.24% and an inhibition [3] of 0.47%. It also gave an inhibition [4] of -2.58%, an inhibition [5] of -2.61% and an inhibition [6] of 1.47%. For the same compound, the inhibition [7] was 2.8%, the inhibition [8] was 4.24% and the inhibition [9] was 2.26%. It also gave an inhibition [10] of 2.69%.

For `COc1ccc(CNC(=O)c2ccc(-c3cc(-c4nnc(C)o4)ccc3C)cc2)cc1`, the inhibition [1] was 5.47%, the inhibition [2] was 3.26% and the inhibition [3] was 3.61%. For the same compound, the inhibition [4] was 2.44%, the inhibition [5] was 2.41% and the inhibition [6] was 1.41%. The inhibition [7] was 4.21%, the inhibition [8] was 5.67% and the inhibition [9] was 15.7%. The inhibition [10] was 7.58%.
